Measured values from PubChem BioAssay (EPA / NIEHS).
Records with an inconclusive call do not appear. Active and inactive are the calls of the source. The calls were made as follows, unless noted: active = hit-call score of the fitted dose curve at least 0.9, where 1 is the maximum; inactive = score below 0.9.

Columns and labels:
[1] = target: Oxysterols receptor LXR-alpha (Homo sapiens) (UniProt Q13133); test: ATG_LXRa_TRANS: Attagene TRANS-FACTORIAL HepG2 Assay for human Liver X Receptor alpha (LXRa) (AID 2282980; active = hit-call score of the fitted dose curve at least 0.9, where 1 is the maximum); conditions: HepG2 Attagene TRANS reporter, LXRa transactivation
Outline: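 Read-out: reporter transcript levels by RT-PCR plus capillary electrophoresis, fluorescence intensity. Transiently transfected HepG2, exogenous NR-GAL4 chimera, GAL4-UAS reporters; 24 h compound exposure. Activity = increase over DMSO negative control.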

[2] = target: Oxysterols receptor LXR-beta (Homo sapiens) (UniProt P55055); test: ATG_LXRb_TRANS: Attagene TRANS-FACTORIAL HepG2 Assay for human Liver X Receptor beta (LXRb) (AID 2282981; active = hit-call score of the fitted dose curve at least 0.9, where 1 is the maximum); conditions: HepG2 Attagene TRANS GAL4-LXRb reporter, mRNA
Outline: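 Multiplexed reporter assay, HepG2, 24 h dosing. Fluorescence of labelled RT-PCR products after capillary electrophoresis gives transcript level; positive fitting direction relative to DMSO.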

[3] = target: Hepatocyte nuclear factor 4-alpha (Homo sapiens) (UniProt P41235); test: ATG_HNF4a_TRANS: Attagene TRANS-FACTORIAL HepG2 Assay for human Hepatocyte Nuclear Factor 4 alpha (HNF4a) (AID 2282982; active = hit-call score of the fitted dose curve at least 0.9, where 1 is the maximum); conditions: HepG2 HNF4a transactivation reporter, mRNA readout
Outline: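 Endpoint reflects transcriptional activation of a GAL4-UAS reporter by an HNF4a-GAL4 chimera in transfected HepG2 cells, 24 h post-dosing. Fluorescence from RT-PCR products separated by capillary electrophoresis; DMSO baseline.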

[4] = ATG_M_06_TRANS: Attagene TRANS-FACTORIAL HepG2 Assay for M06 Transcription Factor (Internal Marker) (AID 2282983; active = hit-call score of the fitted dose curve at least 0.9, where 1 is the maximum); conditions: HepG2 Attagene TRANS M06 internal marker reporter
Outline: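 Read-out: fluorescent reporter cDNA fragments resolved by capillary electrophoresis after RT-PCR and HpaI cut. Source cells were HepG2 carrying transfected multi-reporter GAL4 constructs, dosed 24 h. Increase over DMSO control analysed.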

[5] = ATG_M_32_TRANS: Attagene TRANS-FACTORIAL HepG2 Assay for M32 Transcription Factor (Internal Marker) (AID 2282984; active = hit-call score of the fitted dose curve at least 0.9, where 1 is the maximum); conditions: HepG2 Attagene TRANS M32 internal marker reporter
Outline: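 Internal-marker readout from a multiplexed transcription reporter panel. HepG2 cells were transfected with GAL4-UAS reporter units, treated 24 hours, and reporter transcript levels determined by fluorescence after RT-PCR and capillary separation.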

[6] = target: Nuclear receptor subfamily 4 group A member 2 (Homo sapiens) (UniProt P43354); test: ATG_NURR1_TRANS: Attagene TRANS-FACTORIAL HepG2 Assay for human Nuclear Receptor Related Protein 1 (NURR1) (AID 2282985; active = hit-call score of the fitted dose curve at least 0.9, where 1 is the maximum); conditions: HepG2 Attagene TRANS reporter, mRNA readout
Outline: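 Endpoint: reporter mRNA increase relative to DMSO. HepG2 cells transfected with reporter units, treated 24 h; RNA processed by RT-PCR, labelling, HpaI digestion and capillary electrophoresis.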

[7] = target: Transcriptional activator Myb (Homo sapiens) (UniProt P10242); test: ATG_Myb_CIS: Attagene CIS-FACTORIAL HepG2 Assay for human Myeloblastosis (Myb) Proto-Oncogene Transcription Factor (AID 2282986); conditions: HepG2 Attagene CIS-FACTORIAL Myb reporter transcription; actives raise or lower the signal
Outline: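 Reporter transcript levels, quantified by fluorescent RT-PCR and capillary electrophoresis, serve as the read-out. Transfected HepG2 cells carrying cis-promoter reporter units are dosed for 24 hours, and curves are fitted bidirectionally against DMSO controls.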

[8] = ATG_NFI_CIS: Attagene CIS-FACTORIAL HepG2 Assay for human Nuclear Factor I (NFI) (AID 2282989); conditions: HepG2 cis-regulatory reporter, NFI response element transcription; actives raise or lower the signal
Outline: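 Multiplexed cis-reporter system in human HepG2 cells reports native TF activity as reporter mRNA induction 24 h post-dose. Fragments labelled with 6-FAM, HpaI-digested and resolved by capillary electrophoresis; activity fitted both directions versus DMSO.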

[9] = target: Myc proto-oncogene protein (Homo sapiens) (UniProt P01106); test: ATG_Myc_CIS: Attagene CIS-FACTORIAL HepG2 Assay for human Myelocytomatosis (Myc) Proto-Oncogene Transcription Factor (AID 2282990); conditions: HepG2, Attagene cis-reporter transcription factor activity; actives raise or lower the signal
Outline: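 Read-out: fluorescent reporter mRNA fragments resolved by capillary electrophoresis after RT-PCR. Human HepG2 liver cells carried transfected cis-element reporter units and were dosed for 24 h. Gain or loss of signal fitted relative to DMSO baseline.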

[10] = ATG_NRF2_ARE_CIS: Attagene CIS-FACTORIAL HepG2 Assay for human Nuclear Factor Erythroid 2 Related Factor 2 (NFR2) response to Antioxidant Response Elements (ARE) (AID 2282992); conditions: HepG2 Attagene ARE/NRF2 reporter, transcription factor activity; actives raise or lower the signal
Outline: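 Endogenous transcription factor activity read out as reporter transcript levels (RT-PCR plus capillary electrophoresis, fluorescence) in transiently transfected HepG2 cells. Measured at 24 h after dosing; gain or loss of signal fitted versus DMSO.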

[11] = ATG_Oct_MLP_CIS: Attagene CIS-FACTORIAL HepG2 Assay for human Octamer-Binding Transcription Factor (Oct) (AID 2282993); conditions: HepG2 Attagene cis-factorial Oct reporter, mRNA; actives raise or lower the signal
Outline: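 After 24 h compound exposure, transfected HepG2 cells were lysed for total RNA; reporter-specific cDNA was PCR-amplified, fluorescently labelled and sized by capillary electrophoresis. Bidirectional curve fitting used DMSO as baseline.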

[12] = BSK_3C_TissueFactor: BioMAP Diversity Plus: 3C Assay for Tissue Factor Biomarker Activity (AID 2282997); conditions: BioMAP 3C HUVEC, tissue factor biomarker readout; actives raise or lower the signal
Outline: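 HUVEC, 3C system, 24 h post-dose; Tissue Factor by ELISA; bidirectional fit vs DMSO baseline.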

[13] = BSK_3C_uPAR: BioMAP Diversity Plus: 3C Assay for Urokinase-type plasminogen activator receptor (uPAR) Biomarker Activity (AID 2282998); conditions: BioMAP 3C HUVEC, uPAR biomarker ELISA; actives raise or lower the signal
Outline: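 Values derive from bidirectional curve fitting relative to DMSO, which served as baseline of activity. uPAR was measured by ELISA in human umbilical vein endothelial primary cultures 24 h after compound addition.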

[14] = BSK_3C_VCAM1: BioMAP Diversity Plus: 3C Assay for Vascular cell adhesion molecule 1 (VCAM1) Biomarker Activity (AID 2282999); conditions: BioMAP 3C HUVEC, VCAM1 ELISA, cytokine-stimulated; actives raise or lower the signal
Outline: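 HUVEC primary cells, 24 h compound exposure; VCAM-1 by ELISA; gain/loss of signal fitted bidirectionally vs DMSO baseline.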

[15] = BSK_4H_Eotaxin3: BioMAP Diversity Plus: 4H Assay for Eotaxin 3 Biomarker Activity (AID 2283000); conditions: primary human endothelial cells (HUVEC); actives raise or lower the signal;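 also: CCL26 protein level quantified by ELISA in parallel with SRB cytotoxicity check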
Outline: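 Readout is Eotaxin-3 (CCL26) level by ELISA in primary human umbilical vein endothelial cells harvested 24 h after chemical exposure; activity fitted in both directions against DMSO control.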

[16] = target: Nuclear respiratory factor 1 (Homo sapiens) (UniProt Q16656); test: ATG_NRF1_CIS: Attagene CIS-FACTORIAL HepG2 Assay for human Nuclear Respiratory Factor 1 (NRF1) Orphan Gene (AID 2282987); conditions: HepG2 NRF1 cis-element reporter, Attagene multiplex; actives raise or lower the signal
Outline: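 Multiplexed cis-reporter assay, HepG2 cells, 24 h treatment. Total RNA → oligo(dT) RT → PCR with reporter-specific primers → 6-FAM primer extension → HpaI cut → CE. Bidirectional fit vs DMSO.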

[17] = target: Cellular tumor antigen p53 (Homo sapiens) (UniProt P04637); test: ATG_p53_CIS: Attagene CIS-FACTORIAL HepG2 Assay for human p53 Transcription Factor (AID 2282994); conditions: HepG2 p53 cis-element reporter, Attagene mRNA; actives raise or lower the signal
Outline: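 Endogenous p53 activity read in transiently transfected HepG2 from a cis-element-driven reporter transcript after 24 h exposure. RNA reverse-transcribed, PCR-amplified, fluorescently labelled and sized by capillary electrophoresis; gain or loss fitted against DMSO baseline.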

[18] = ATG_NF_kB_CIS: Attagene CIS-FACTORIAL HepG2 Assay for human Nuclear Factor Kappa B (NF-kB) (AID 2282991); conditions: HepG2 Attagene cis-factorial NF-kB reporter mRNA; actives raise or lower the signal
Outline: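 Transient MRTU transfection of human HepG2 liver cells → 24 h chemical exposure → total RNA, oligo(dT) RT → PCR, 6-FAM primer extension, HpaI digest 2 h 37 C → CE fragment analysis. Bidirectional fitting, DMSO negative control.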

Measured: AC50

Chain of Hepatocyte nuclear factor 4-alpha (Homo sapiens) (P41235 whole entry, looked up, the tested form may be a part): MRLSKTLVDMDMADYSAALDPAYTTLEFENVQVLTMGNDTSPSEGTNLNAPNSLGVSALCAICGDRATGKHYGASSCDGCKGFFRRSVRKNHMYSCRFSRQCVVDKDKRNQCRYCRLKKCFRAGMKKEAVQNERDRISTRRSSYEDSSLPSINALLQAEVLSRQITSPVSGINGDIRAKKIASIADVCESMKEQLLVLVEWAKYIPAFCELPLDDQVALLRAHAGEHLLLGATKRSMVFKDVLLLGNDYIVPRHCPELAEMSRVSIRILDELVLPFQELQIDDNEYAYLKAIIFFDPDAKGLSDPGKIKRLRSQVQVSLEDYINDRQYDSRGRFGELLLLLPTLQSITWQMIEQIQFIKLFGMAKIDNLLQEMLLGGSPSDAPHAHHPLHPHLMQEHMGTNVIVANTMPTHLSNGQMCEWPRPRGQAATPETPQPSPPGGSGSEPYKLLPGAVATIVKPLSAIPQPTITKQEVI
Chain of Nuclear respiratory factor 1 (Homo sapiens) (Q16656 whole entry, looked up): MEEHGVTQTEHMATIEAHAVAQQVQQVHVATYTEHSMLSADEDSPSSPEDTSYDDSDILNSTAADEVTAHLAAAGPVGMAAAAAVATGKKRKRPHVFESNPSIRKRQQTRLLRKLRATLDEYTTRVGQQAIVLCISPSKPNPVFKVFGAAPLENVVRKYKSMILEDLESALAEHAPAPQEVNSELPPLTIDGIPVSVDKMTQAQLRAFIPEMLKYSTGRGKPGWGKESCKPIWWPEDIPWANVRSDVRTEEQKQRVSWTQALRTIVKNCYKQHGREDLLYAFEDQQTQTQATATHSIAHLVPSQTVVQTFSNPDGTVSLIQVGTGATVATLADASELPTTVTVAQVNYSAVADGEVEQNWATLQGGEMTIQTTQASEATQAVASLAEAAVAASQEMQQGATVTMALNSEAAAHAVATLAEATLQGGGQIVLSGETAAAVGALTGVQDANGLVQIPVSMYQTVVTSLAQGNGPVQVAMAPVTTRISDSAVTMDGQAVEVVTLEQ
Chain of Nuclear receptor subfamily 4 group A member 2 (Homo sapiens) (P43354 whole entry, looked up): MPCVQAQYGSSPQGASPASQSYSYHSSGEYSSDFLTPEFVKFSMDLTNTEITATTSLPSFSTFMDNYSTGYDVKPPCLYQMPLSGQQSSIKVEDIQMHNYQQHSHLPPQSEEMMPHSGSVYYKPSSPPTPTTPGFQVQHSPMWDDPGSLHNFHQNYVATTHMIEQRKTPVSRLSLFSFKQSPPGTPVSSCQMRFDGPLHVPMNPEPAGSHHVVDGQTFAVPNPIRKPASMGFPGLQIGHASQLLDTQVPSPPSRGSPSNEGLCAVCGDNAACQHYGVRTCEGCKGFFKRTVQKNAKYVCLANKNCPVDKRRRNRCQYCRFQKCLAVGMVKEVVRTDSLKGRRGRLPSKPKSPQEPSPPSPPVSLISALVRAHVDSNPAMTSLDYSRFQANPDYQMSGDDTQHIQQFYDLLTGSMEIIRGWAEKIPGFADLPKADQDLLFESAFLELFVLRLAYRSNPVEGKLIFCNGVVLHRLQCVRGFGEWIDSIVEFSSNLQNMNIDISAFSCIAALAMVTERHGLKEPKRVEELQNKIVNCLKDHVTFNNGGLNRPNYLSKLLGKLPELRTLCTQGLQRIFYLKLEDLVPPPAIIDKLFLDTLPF
Chain of Oxysterols receptor LXR-beta (Homo sapiens) (P55055 whole entry, looked up, the tested form may be a part): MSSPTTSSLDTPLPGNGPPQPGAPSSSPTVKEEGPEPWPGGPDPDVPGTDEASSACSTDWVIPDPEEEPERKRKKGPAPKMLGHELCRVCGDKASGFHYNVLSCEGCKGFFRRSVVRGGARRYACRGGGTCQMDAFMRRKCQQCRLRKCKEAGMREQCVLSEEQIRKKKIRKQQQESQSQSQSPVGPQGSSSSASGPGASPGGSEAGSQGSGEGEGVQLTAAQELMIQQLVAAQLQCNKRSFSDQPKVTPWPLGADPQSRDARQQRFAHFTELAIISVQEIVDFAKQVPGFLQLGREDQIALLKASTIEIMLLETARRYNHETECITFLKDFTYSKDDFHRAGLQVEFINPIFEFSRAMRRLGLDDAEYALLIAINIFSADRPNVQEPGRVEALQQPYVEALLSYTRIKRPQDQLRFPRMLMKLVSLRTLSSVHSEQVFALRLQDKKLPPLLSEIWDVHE
Chain of Myc proto-oncogene protein (Homo sapiens) (P01106 whole entry, looked up, the tested form may be a part): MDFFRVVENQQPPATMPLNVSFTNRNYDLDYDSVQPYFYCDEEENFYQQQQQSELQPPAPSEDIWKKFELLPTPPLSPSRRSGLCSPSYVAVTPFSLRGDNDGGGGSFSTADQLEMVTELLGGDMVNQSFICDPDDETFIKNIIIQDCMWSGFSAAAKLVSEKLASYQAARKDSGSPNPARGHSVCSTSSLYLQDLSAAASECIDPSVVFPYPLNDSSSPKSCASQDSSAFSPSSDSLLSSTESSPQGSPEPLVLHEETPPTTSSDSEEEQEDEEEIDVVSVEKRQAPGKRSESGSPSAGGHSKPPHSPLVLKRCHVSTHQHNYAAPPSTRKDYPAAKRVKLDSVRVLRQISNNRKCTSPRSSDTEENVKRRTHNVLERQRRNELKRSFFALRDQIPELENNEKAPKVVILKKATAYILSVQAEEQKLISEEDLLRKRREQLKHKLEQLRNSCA
Chain of Transcriptional activator Myb (Homo sapiens) (P10242 whole entry, looked up): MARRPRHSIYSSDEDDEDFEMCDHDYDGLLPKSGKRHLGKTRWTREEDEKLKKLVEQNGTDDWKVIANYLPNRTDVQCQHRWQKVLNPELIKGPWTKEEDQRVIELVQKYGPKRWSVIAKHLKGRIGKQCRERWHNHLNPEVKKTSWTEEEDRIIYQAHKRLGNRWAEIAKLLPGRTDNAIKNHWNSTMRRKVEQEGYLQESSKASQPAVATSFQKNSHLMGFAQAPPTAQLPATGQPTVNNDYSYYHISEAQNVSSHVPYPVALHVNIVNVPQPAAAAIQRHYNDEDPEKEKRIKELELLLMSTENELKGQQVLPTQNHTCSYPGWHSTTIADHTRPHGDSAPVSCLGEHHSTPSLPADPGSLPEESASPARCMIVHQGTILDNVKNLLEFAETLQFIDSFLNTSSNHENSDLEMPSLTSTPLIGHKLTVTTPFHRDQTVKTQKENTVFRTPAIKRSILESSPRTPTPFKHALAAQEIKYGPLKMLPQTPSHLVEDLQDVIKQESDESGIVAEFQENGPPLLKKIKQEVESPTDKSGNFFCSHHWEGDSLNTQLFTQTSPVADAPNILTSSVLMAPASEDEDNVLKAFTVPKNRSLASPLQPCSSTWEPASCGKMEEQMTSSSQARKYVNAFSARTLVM
Chain of Cellular tumor antigen p53 (Homo sapiens) (P04637 whole entry, looked up): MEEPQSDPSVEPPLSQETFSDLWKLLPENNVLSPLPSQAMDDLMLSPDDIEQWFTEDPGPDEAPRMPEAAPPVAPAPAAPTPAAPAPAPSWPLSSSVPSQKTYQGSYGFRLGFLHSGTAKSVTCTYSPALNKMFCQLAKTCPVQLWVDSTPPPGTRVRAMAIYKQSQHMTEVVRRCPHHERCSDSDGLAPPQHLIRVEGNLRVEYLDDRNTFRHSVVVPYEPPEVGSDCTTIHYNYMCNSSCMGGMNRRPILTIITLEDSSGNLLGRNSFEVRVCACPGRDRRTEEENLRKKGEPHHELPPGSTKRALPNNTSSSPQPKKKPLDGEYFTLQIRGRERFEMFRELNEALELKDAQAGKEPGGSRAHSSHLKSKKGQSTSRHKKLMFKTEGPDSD
Chain of Oxysterols receptor LXR-alpha (Homo sapiens) (Q13133 whole entry, looked up, the tested form may be a part): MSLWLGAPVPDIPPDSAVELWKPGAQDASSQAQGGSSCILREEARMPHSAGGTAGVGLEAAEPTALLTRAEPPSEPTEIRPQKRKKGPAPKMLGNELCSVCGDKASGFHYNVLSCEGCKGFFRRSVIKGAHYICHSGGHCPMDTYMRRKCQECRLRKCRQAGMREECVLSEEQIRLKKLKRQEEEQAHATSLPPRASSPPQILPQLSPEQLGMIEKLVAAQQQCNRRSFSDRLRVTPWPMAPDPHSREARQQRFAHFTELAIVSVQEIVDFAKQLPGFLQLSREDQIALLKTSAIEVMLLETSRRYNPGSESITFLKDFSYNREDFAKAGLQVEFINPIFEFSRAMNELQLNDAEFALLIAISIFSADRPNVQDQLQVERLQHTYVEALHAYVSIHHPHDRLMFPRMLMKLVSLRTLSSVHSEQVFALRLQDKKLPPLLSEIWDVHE

O=C(NO)C1(NS(=O)(=O)c2ccc(Oc3ccc(F)cc3)cc2)CCOCC1
active: [10] 33 µM
inactive: [1] | [2] | [3] | [4] | [5] | [6] | [7] | [8] | [9] | [11] | [12] | [13] | [14] | [15]

CCCCCCCC/C=C\CCCCCCCC(=O)OC[C@@H](O)[C@H]1OC[C@H](O)[C@H]1O
inactive: [2] | [3] | [5] | [6] | [7] | [16] | [8] | [9] | [10] | [11] | [17] | [12] | [13] | [14] | [15]

NC(N)=O
inactive: [2] | [3] | [5] | [6] | [8] | [9] | [10] | [11] | [12] | [13] | [14] | [15]

CCOc1ccc2[nH]cc(C(=O)NCc3ccccc3)c(=O)c2n1
inactive: [3] | [4] | [5] | [6] | [8] | [9] | [11] | [12] | [13] | [14] | [15]
active: [10] 9.32 µM

NC(=O)N1c2ccccc2C=Cc2ccccc21
inactive: [2] | [4] | [5] | [16] | [8] | [18] | [10] | [11] | [12] | [13] | [14] | [15]

CCCCN1C(=O)[C@@H]([C@H](O)C2CCCCC2)NC(=O)C12CCN(Cc1ccc(Oc3ccc(C(=O)O)cc3)cc1)CC2
active: [17] 93.5 µM | [13] 26.7 µM
inactive: [4] | [5] | [7] | [16] | [8] | [10] | [11] | [12] | [14] | [15]

Cn1cc[nH]c1=S
inactive: [4] | [5] | [6] | [7] | [8] | [9] | [10] | [11] | [17] | [12] | [13] | [14] | [15]
